The source made the active and inactive calls. No stated cut-off is given here; in the data, active means inhibition above about 50%; inactive means the rest.

For the assay, the target named is Vascular endothelial growth factor receptor 2 (Homo sapiens) (UniProt P35968). The assay can be described thus: VEGFR2 inhibitors, primary assay, biochemical, Homo sapiens, LANCE Ultra TR-FRET, NPC library (AID 1117353). As to conditions: LANCE Ultra TR-FRET kinase assay; series mostly up to 20 µM. A general note: Time-resolved FRET reads energy transfer from a long-lived donor to a nearby acceptor.
Vascular endothelial growth factor receptor 2 (Homo sapiens), sequence (P35968 whole entry, looked up): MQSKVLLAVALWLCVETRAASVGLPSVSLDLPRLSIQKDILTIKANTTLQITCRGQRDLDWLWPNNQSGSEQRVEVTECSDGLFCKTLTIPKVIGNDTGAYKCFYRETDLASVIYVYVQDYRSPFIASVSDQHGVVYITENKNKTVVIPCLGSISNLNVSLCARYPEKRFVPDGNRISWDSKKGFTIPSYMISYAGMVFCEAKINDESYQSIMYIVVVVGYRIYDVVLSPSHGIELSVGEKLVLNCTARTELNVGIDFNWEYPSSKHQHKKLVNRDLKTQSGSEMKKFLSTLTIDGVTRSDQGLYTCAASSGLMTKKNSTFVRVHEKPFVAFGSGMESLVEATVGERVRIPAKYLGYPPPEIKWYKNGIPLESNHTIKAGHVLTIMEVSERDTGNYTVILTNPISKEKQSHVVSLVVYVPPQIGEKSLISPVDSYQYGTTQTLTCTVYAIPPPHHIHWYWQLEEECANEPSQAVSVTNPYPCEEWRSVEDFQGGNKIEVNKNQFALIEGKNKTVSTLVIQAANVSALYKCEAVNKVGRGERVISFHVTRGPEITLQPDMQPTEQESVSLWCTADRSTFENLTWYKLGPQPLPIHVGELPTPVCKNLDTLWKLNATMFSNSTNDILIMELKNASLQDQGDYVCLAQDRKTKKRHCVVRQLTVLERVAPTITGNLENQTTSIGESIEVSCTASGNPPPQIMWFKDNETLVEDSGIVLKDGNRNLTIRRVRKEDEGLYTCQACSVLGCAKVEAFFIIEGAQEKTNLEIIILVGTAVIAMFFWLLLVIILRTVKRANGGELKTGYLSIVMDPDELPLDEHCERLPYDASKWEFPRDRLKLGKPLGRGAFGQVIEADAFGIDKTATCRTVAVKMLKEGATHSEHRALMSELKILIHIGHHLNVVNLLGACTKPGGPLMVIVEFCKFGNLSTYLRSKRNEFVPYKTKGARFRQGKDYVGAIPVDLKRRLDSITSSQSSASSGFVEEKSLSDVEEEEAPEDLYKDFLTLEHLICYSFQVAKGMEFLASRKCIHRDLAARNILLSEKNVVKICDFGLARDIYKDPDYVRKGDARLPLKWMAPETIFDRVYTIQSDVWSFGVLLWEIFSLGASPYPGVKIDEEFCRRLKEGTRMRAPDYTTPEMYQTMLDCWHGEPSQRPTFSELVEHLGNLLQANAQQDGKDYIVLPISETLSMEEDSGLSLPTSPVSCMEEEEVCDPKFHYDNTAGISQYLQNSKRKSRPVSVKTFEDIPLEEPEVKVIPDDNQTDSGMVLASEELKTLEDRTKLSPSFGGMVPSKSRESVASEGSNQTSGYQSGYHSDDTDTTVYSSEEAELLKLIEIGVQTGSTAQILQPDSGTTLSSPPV
Consider `Cc1ccc([N+](=O)[O-])[c]2c1[O][Hg]2`, for which the compound was classed as inactive. Then `C=C(C)[C@H]1Cc2c(ccc3c2O[C@@H]2COc4cc(OC)c(OC)cc4[C@@H]2C3=O)O1`, with “inactive”; and `O=C(CCl)c1ccc(Cl)cc1Cl`, with “inactive”.

The record behind these values is PubChem BioAssay AID1117353 (Cheminformatics & Chemogenomics Research Group (CCRG), …, 2015).
